Results taken from PubChem BioAssay.
For some assays here: Results with a measured potency or affinity are listed apart. Activity calls are given as the source filed them. Unless noted, no rule for the calls is given here.

How the values were obtained:
[1] = antimalarial activity against Dd2 strain (AID 2302;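 active = growth inhibition above 50% at the single 2 µM test dose, taken to imply half-maximal potency below 2 µM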;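 also: 0% = DMSO untreated growth and 100% = chloroquine plus artemisinin killed control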); details: P. falciparum Dd2 in RBCs, LDH growth readout, 72 h; at 2 µM; hits give high values
[2] = human hepatoma cell viability loss – ATP luminescence, cytotoxicity control for P. falciparum antimalarial project, primary screen (AID 2303;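 active = inhibition above 50%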;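 also: 0% = DMSO wells and 100% = digitonin-killed cells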); details: HepG2 viability, 24-48 h, at 10 µM, hits give high values
[3] = molecular target: L-lactate dehydrogenase (Plasmodium falciparum (isolate CDC / Honduras)) (UniProt Q27743); assay: PfLDH activity inhibition – cell lysate, 3D7 strain, counter-screen for P. falciparum growth inhibition project (AID 2304);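 also: 0% = vehicle and 100% = reference inhibitor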; details: P. falciparum 3D7 crude extract, LDH APAD/NBT absorbance; at 2 µM; hits give high values
[4] = inhibition of 3D7 malaria parasite growth – strain 3D7 (AID 2306);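 also: 0% = DMSO wells and 100% = chloroquine plus artemisinin control wells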; details: P. falciparum 3D7 erythrocytic growth, LDH absorbance, 72 h; at 2 µM; hits give high values
[5] = molecular target: Calcium-dependent protein kinase 1 (Plasmodium falciparum (isolate 3D7)) (UniProt P62344); assay: PfCDPK1 kinase inhibitors, biochemical, TCAMS library (AID 1159585; cut-off not given, nearly all actives have IC50 up to about 0.98 µM;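 also: inhibitors leave more ATP so luminescence rises with inhibition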); details: recombinant PfCDPK1, Kinase-Glo ATP depletion luminescence
[6] = molecular target: Plasmodium falciparum protein kinase 6 (PK6, PF3D7_1337100) (UniProt Q8IDW1); assay: PfPK6 kinase inhibitors, biochemical, TCAMS library (AID 1159586); details: recombinant PfPK6, Kinase-Glo ATP depletion luminescence
[7] = molecular target: Protein kinase 7 (PK7), Plasmodium falciparum 3D7 (PF3D7_0213400) (UniProt Q7YTF7); assay: inhibition of Plasmodium PK7 catalytic activity – biochemical, TCAMS antimalarial set, Kinase-Glo luminescence (AID 1159587); details: recombinant PfPK7, Kinase-Glo ATP depletion luminescence
[8] = molecular target: Calcium-dependent protein kinase 4 (Plasmodium falciparum (isolate 3D7)) (UniProt Q8IBS5); assay: PfCDPK4 kinase inhibitors, biochemical, TCAMS library (AID 1159588; cut-off not given, nearly all actives have IC50 up to about 0.91 µM); details: recombinant PfCDPK4, Kinase-Glo ATP depletion luminescence
Calcium-dependent protein kinase 4 (Plasmodium falciparum (isolate 3D7)), sequence (Q8IBS5 whole entry, looked up): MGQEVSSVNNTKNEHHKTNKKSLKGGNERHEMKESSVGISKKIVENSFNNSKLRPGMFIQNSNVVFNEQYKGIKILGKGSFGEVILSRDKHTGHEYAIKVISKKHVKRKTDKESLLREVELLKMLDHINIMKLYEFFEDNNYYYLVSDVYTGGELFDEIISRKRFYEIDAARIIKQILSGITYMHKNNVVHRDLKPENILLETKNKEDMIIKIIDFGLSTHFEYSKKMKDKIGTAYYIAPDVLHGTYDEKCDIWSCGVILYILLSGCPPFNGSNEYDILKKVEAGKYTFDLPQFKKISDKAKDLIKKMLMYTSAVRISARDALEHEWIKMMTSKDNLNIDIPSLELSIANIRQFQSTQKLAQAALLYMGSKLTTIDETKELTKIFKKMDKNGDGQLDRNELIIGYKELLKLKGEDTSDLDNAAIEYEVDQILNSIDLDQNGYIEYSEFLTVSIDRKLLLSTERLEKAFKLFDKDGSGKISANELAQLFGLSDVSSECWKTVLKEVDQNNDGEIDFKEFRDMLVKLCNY

Calcium-dependent protein kinase 1 (Plasmodium falciparum (isolate 3D7)), sequence (P62344 whole entry, looked up): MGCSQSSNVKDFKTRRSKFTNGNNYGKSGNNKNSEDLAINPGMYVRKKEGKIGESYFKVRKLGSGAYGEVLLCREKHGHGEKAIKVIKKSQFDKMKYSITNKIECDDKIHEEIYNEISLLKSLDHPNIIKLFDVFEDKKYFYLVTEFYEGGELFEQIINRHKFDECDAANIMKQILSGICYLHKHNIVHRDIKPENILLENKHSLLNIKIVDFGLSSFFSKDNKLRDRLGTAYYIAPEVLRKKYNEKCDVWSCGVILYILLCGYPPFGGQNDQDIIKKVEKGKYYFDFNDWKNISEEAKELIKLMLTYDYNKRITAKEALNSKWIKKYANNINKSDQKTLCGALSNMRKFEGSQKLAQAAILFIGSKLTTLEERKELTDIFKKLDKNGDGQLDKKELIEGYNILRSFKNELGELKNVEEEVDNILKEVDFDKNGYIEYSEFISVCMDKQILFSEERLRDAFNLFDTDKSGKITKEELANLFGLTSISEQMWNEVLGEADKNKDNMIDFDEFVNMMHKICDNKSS
Plasmodium falciparum protein kinase 6 (PK6, PF3D7_1337100), sequence (Q8IDW1 1-305): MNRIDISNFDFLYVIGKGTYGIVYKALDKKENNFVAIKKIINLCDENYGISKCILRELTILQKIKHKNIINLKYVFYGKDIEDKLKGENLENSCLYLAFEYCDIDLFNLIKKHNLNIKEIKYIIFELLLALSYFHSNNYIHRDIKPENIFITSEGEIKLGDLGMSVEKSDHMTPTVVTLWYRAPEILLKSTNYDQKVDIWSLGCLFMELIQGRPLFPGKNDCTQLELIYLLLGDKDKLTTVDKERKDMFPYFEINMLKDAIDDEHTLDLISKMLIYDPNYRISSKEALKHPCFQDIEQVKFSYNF
Protein kinase 7 (PK7), Plasmodium falciparum 3D7 (PF3D7_0213400), sequence (Q7YTF7 1-343): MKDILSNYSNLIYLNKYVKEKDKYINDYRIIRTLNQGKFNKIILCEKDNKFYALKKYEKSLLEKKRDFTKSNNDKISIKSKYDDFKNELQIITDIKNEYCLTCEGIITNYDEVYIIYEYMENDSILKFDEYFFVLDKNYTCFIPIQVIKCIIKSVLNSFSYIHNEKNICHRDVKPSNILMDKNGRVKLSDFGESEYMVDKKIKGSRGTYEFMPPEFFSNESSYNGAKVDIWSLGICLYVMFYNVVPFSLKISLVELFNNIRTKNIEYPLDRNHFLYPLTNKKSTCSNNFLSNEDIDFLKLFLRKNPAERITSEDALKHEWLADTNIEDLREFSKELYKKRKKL
L-lactate dehydrogenase (Plasmodium falciparum (isolate CDC / Honduras)), sequence (Q27743 whole entry, looked up): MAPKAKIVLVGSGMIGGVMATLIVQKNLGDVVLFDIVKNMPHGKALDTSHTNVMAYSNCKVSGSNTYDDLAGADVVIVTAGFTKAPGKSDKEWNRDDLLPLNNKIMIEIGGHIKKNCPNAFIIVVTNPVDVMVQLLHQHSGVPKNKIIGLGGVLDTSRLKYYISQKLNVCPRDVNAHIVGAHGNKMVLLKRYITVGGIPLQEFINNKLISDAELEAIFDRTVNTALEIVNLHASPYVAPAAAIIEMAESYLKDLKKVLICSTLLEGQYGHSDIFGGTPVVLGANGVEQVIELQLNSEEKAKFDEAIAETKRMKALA

CCN(CC)CCNC(=O)c1ccc(NC(=O)c2cn(-c3ccccc3)nc2-c2cccs2)cc1
active: growth inhibition [1] 94% | growth inhibition [4] 103%
inactive: inhibition [2] 30% | inhibition [3] -1% | outcome [5] | outcome [6] | outcome [7] | outcome [8]

COc1cccc(-c2cccc(CNC3CCN(CC4Cn5c(=O)ccc6ccc(F)c4c65)CC3)c2)c1 (stereo not given)
inactive: growth inhibition [1] 15% | inhibition [2] 23% | inhibition [3] 4% | outcome [5] | outcome [6] | outcome [7] | outcome [8]
active: growth inhibition [4] 99%

Cc1cc(O)c(CN2CCN(Cc3cccs3)CC2)cc1C(C)C
inactive: inhibition [2] 7% | inhibition [3] -2% | outcome [5] | outcome [6] | outcome [7] | outcome [8]
active: growth inhibition [1] 97% | growth inhibition [4] 98%

CC(C)CNCc1ccc(-c2cccc(-c3nc4ccccc4[nH]3)c2)cc1
active: growth inhibition [1] 98% | inhibition [2] 53% | growth inhibition [4] 99%
inactive: inhibition [3] -5% | outcome [5] | outcome [6] | outcome [7] | outcome [8]

Cc1cccc(CNc2nc(C)cc(N[C@@H](Cc3ccccc3)C(=O)NC3CCCC3)n2)c1
inactive: inhibition [3] -3% | outcome [5] | outcome [6] | outcome [7] | outcome [8]
active: growth inhibition [1] 97% | inhibition [2] 51% | growth inhibition [4] 100%

CC(C)CNCc1cccc(-c2ccc(CN(CCCN3CCN(C)CC3)C(=O)CCC3CCCC3)cc2)c1
inactive: inhibition [3] 0% | outcome [5] | outcome [6] | outcome [7] | outcome [8]
active: growth inhibition [1] 89% | inhibition [2] 82% | growth inhibition [4] 98%

CC(=NN=C(N)N)c1ccc2c(ccc3ccccc32)c1
inactive: growth inhibition [1] 15% | inhibition [2] 47% | inhibition [3] 8% | outcome [5] | outcome [6] | outcome [7] | outcome [8]
active: growth inhibition [4] 100%

O=C(CSc1nc2ccccc2c(=O)n1C1CC1)Nc1cc(C(F)(F)F)ccc1Cl
active: growth inhibition [1] 96% | growth inhibition [4] 97%
inactive: inhibition [2] 5% | inhibition [3] 2% | outcome [5] | outcome [6] | outcome [7] | outcome [8]

O=C(Nc1ccc(F)c(Cl)c1)NC1CCN(c2ccnc3cc(Cl)ccc23)C1 (stereo not given)
inactive: inhibition [2] 37% | inhibition [3] -3% | outcome [5] | outcome [6] | outcome [7] | outcome [8]
active: growth inhibition [1] 74% | growth inhibition [4] 101%

O=C(Nc1cccc(CN2CCCN(CCc3ccccc3)CC2)c1)c1ccc(Cl)c(Cl)c1
active: growth inhibition [4] 86%
inactive: growth inhibition [1] 15% | inhibition [2] 41% | inhibition [3] -5% | outcome [5] | outcome [6] | outcome [7] | outcome [8]

Cc1ccoc1C(=O)Nc1cccc(-c2cccc(-c3nc4ccc(C(F)(F)F)cc4[nH]3)c2)c1
active: growth inhibition [4] 98%
inactive: growth inhibition [1] 37% | inhibition [2] 39% | inhibition [3] -6% | outcome [5] | outcome [6] | outcome [7] | outcome [8]

CC1CN(Cc2ccc(-c3cccc(-c4nc5ccc(F)cc5[nH]4)c3)cc2)CC(C)O1 (stereo not given)
inactive: growth inhibition [1] 20% | inhibition [2] 28% | inhibition [3] -3% | outcome [5] | outcome [6] | outcome [7] | outcome [8]
active: growth inhibition [4] 93%

O=C(N[C@H]1CCN(Cc2ccc(OCCCN3CCCCC3)cc2)C1)c1ccc(Cl)c(Cl)c1
active: growth inhibition [4] 102%
inactive: growth inhibition [1] 36% | inhibition [2] 27% | inhibition [3] 0% | outcome [5] | outcome [6] | outcome [7] | outcome [8]

N#CNC(=NCCCSc1csc(N=C(N)N)n1)NCCCCCCCCN=C(NC#N)NCCSCc1csc(N=C(N)N)n1
active: growth inhibition [4] 91%
inactive: growth inhibition [1] 24% | inhibition [2] -1% | inhibition [3] -4% | outcome [5] | outcome [6] | outcome [7] | outcome [8]

Cc1c(F)cc(C(=O)NC2CC2)cc1-c1ccc2c(cnn2S(=O)(=O)c2ccc(Cl)s2)c1
active: growth inhibition [1] 50% | growth inhibition [4] 81%
inactive: inhibition [2] 24% | inhibition [3] -4% | outcome [5] | outcome [6] | outcome [7] | outcome [8]

COc1cccc(Nc2nccc(NCC(O)c3cccc(C(F)(F)F)c3)n2)c1 (stereo not given)
inactive: growth inhibition [1] 27% | inhibition [2] 6% | inhibition [3] -4% | outcome [5] | outcome [6] | outcome [7] | outcome [8]
active: growth inhibition [4] 96%

CC(C)c1ccc(NC(=O)NC2CCN(CCCCCNC(=O)/C=C/c3ccc(Cl)c(Cl)c3)CC2)cc1
active: growth inhibition [4] 100%
inactive: growth inhibition [1] 19% | inhibition [2] -5% | inhibition [3] -2% | outcome [5] | outcome [6] | outcome [7] | outcome [8]

Cc1ccc(-n2cc(CNCCc3ncc(C)[nH]3)c(-c3ccc(F)cc3)n2)cc1
inactive: growth inhibition [1] 12% | inhibition [2] 15% | inhibition [3] -2% | outcome [5] | outcome [6] | outcome [7] | outcome [8]
active: growth inhibition [4] 86%

Cc1cc(C(=O)NC2CCN(Cc3ccccc3)CC2)ccc1-c1nc2ccc(C(F)(F)F)cc2[nH]1
inactive: growth inhibition [1] 2% | inhibition [2] 19% | inhibition [3] -1% | outcome [5] | outcome [6] | outcome [7] | outcome [8]
active: growth inhibition [4] 95%

COc1ccc(CCNc2nc(NCc3ccccc3)c3cc(OC)c(OC)cc3n2)cc1OC
inactive: inhibition [2] 46% | inhibition [3] 0% | outcome [5] | outcome [6] | outcome [7] | outcome [8]
active: growth inhibition [1] 91% | growth inhibition [4] 100%

O=C(Nc1ccc(OC(F)(F)F)cc1)Nc1ccc([N+](=O)[O-])cc1
inactive: inhibition [2] 41% | inhibition [3] 3% | outcome [5] | outcome [6] | outcome [7] | outcome [8]
active: growth inhibition [1] 100% | growth inhibition [4] 100%

O=C(NC(=Cc1cccc([N+](=O)[O-])c1)c1nc2ccccc2[nH]1)c1cccc(Br)c1
active: growth inhibition [1] 88% | growth inhibition [4] 85%
inactive: inhibition [2] -1% | inhibition [3] 0% | outcome [5] | outcome [6] | outcome [7] | outcome [8]

CCN1CCN(Cc2ccc3nc(-c4cc(C)n(Cc5cc(Cl)ccc5OCc5ccccc5)n4)[nH]c3c2)CC1
active: growth inhibition [1] 97% | growth inhibition [4] 102%
inactive: inhibition [2] 11% | inhibition [3] 2% | outcome [5] | outcome [6] | outcome [7] | outcome [8]

COC(=O)c1ccc(NC(=O)Nc2ccc(Cn3ncc(N4CCCNCC4)c(Cl)c3=O)cc2)cc1
active: growth inhibition [4] 83%
inactive: growth inhibition [1] 43% | inhibition [2] -1% | inhibition [3] -1% | outcome [5] | outcome [6] | outcome [7] | outcome [8]

COc1ccc(CNC(=O)Nc2cc3cc(-c4ccc(CN(C)C)cc4)ccc3n3c(C)nnc23)cc1
inactive: inhibition [3] -4% | outcome [5] | outcome [6] | outcome [7] | outcome [8]
active: growth inhibition [1] 80% | inhibition [2] 99% | growth inhibition [4] 93%

O=C(Nc1ccc(CCNCc2ccccc2)cc1)Nc1ccc(OC(F)(F)F)cc1
active: growth inhibition [4] 102%
inactive: growth inhibition [1] 22% | inhibition [2] -2% | inhibition [3] -2% | outcome [5] | outcome [6] | outcome [7] | outcome [8]

COc1ccc(NC(=O)/C=C/c2ccccc2Cl)cc1OCCN1CCC(NCc2ccccc2)CC1
inactive: inhibition [2] 28% | inhibition [3] 7% | outcome [5] | outcome [6] | outcome [7] | outcome [8]
active: growth inhibition [1] 101% | growth inhibition [4] 106%

CC12CCC(C(=O)N(CC(O)Cn3c4ccc(Cl)cc4c4cc(Cl)ccc43)C1=O)C2(C)C (stereo not given)
inactive: inhibition [2] -1% | inhibition [3] -5% | outcome [5] | outcome [6] | outcome [7] | outcome [8]
active: growth inhibition [1] 99% | growth inhibition [4] 100%

O=S(=O)(Nc1cccc(CCN2CCC(N3CCCCC3)CC2)c1)c1ccc2c(c1)OCCO2
inactive: growth inhibition [1] 5% | inhibition [2] 8% | inhibition [3] -1% | outcome [5] | outcome [6] | outcome [7] | outcome [8]
active: growth inhibition [4] 91%

COc1ccc(-n2nc(C)c3c2NC(=O)CC3c2ccccc2OCc2ccccc2F)cc1 (stereo not given)
inactive: inhibition [2] 38% | inhibition [3] 4% | outcome [5] | outcome [6] | outcome [7] | outcome [8]
active: growth inhibition [1] 70% | growth inhibition [4] 93%

CC(=O)Nc1nc(C(=O)Nc2ccc(-c3ccc(-c4nc5ccc(F)cc5[nH]4)cc3)cc2)cs1
inactive: growth inhibition [1] 33% | inhibition [2] 17% | inhibition [3] -5% | outcome [5] | outcome [6] | outcome [7] | outcome [8]
active: growth inhibition [4] 100%

Cc1ccccc1CNc1nccc(NCCC(=O)Nc2ccccc2)n1
active: growth inhibition [4] 90%
inactive: growth inhibition [1] 15% | inhibition [2] 16% | inhibition [3] -3% | outcome [5] | outcome [6] | outcome [7] | outcome [8]

O=C(NCCc1ccccc1)N(Cc1ccccc1-c1ccc(CNCCc2ccccc2)cc1)C1CCN(Cc2ccccc2)CC1
inactive: inhibition [3] 5% | outcome [5] | outcome [6] | outcome [7] | outcome [8]
active: growth inhibition [1] 91% | inhibition [2] 99% | growth inhibition [4] 97%

C=CCc1cc(Cc2cnc(N)nc2N)c2ccc(C)nc2c1O
inactive: growth inhibition [1] 3% | inhibition [3] 0% | outcome [5] | outcome [6] | outcome [7] | outcome [8]
active: inhibition [2] 51% | growth inhibition [4] 84%

Cc1ccc(Nc2nc(C)cc(NC3CCCC3)n2)cc1
inactive: inhibition [2] 33% | inhibition [3] 0% | outcome [5] | outcome [6] | outcome [7] | outcome [8]
active: growth inhibition [1] 89% | growth inhibition [4] 100%

FC(F)(F)c1ccc2nc(-c3ccc(-c4cccc(CN5CCN(CCN6CCOCC6)CC5)c4)cc3)[nH]c2c1
active: growth inhibition [1] 77% | growth inhibition [4] 98%
inactive: inhibition [2] 47% | inhibition [3] -6% | outcome [5] | outcome [6] | outcome [7] | outcome [8]

Cc1ccc(Cc2cnc(NCCSCc3ccc(CN4CCOCC4)o3)[nH]c2=O)cn1
inactive: growth inhibition [1] -3% | inhibition [2] 2% | inhibition [3] -4% | outcome [5] | outcome [6] | outcome [7] | outcome [8]
active: growth inhibition [4] 95%

Cc1c(OC(C)C)nc2ccccc2c1C(=O)N[C@H](c1cccc(F)c1)C1CC1
inactive: growth inhibition [1] 34% | inhibition [2] 6% | inhibition [3] 3% | outcome [5] | outcome [6] | outcome [7] | outcome [8]
active: growth inhibition [4] 83%

O=C(Nc1ccccc1-c1nc2ccccc2s1)C(Cl)(Cl)Cl
active: growth inhibition [1] 99% | growth inhibition [4] 97%
inactive: inhibition [2] 12% | inhibition [3] -7% | outcome [5] | outcome [6] | outcome [7] | outcome [8]

COc1ccc(-c2ccc(NC(=O)c3cccc(Cl)c3)cc2)cc1CN(C)CCN(C)C
active: growth inhibition [4] 100%
inactive: growth inhibition [1] 35% | inhibition [2] 22% | inhibition [3] -3% | outcome [5] | outcome [6] | outcome [7] | outcome [8]
